Reference: ChEMBL document CHEMBL1157539, “Thousands of chemical starting points for antimalarial lead identification” (Nature, 2010)

Key:
Assay type in all cases: functional
[1] = tested on: Plasmodium falciparum; test: GSK_TCMDC: Inhibition of Plasmodium falciparum 3D7 in whole red blood cells, using parasite LDH activity as an index of growth. Test compounds present at 2uM
[2] = tested on: Plasmodium falciparum; test: GSK_TCMDC: Inhibition of Plasmodium falciparum Dd2 in whole red blood cells, using parasite LDH activity as an index of growth. Test compounds present at 2uM
[3] = tested on: HepG2; test: GSK_TCMDC: Percent inhibition of human HepG2 cell line. Test compounds present at 10uM.

| SMILES | Inhibition [1] | Inhibition [2] | Inhibition [3] |
| --- | --- | --- | --- |
| Cl.Nc1ncc(-c2ccccc2)cc1-c1nc2cc(Cl)c(F)cc2[nH]1 | 100% | 91% | 37% |
| COc1ccc(CNC2Cc3ccccc3C2)cc1-c1ccc(S(=O)(=O)NCc2ccccc2)s1.O=C(O)C(F)(F)F | 97% | 25% | 22% |
| COc1cc2c(cc1OC)C(c1ccc(Br)cc1)CN(C)CC2.Cl (stereo not drawn) | 86% | 0% | 8% |
| Oc1ccc(-c2nc(-c3ccc4oc5ccc(-c6[nH]c(-c7ccc(O)cc7)nc6-c6ccccc6)cc5c4c3)c(-c3ccccc3)[nH]2)cc1 | 84% | 71% | 0% |
| Cc1cccc(S(=O)(=O)Nc2cccc(CCN3CCC(N4CCCCC4)CC3)c2)c1 | 87% | 13% | 15% |
| FC(F)(F)c1cnc(Sc2nnc(-c3ccco3)o2)c(Cl)c1 | 98% | 97% | 0% |
| CCOC(=O)CNC(=O)N1CCN(C(=O)NCC(=O)OCC)CC1 | 93% | 0% | 0% |
| CC[C@H](C)CNC(=O)c1cncc(-c2ccc(CN3CCC(N4CCCC4)CC3)cc2)c1.O=C(O)C(F)(F)F | 100% | 100% | 0% |
| Cc1c(CN2CCC(N3CCC(C(=O)NC4CC4)CC3)CC2)[nH]c2c(Cl)cccc12 | 92% | 3% | 22% |
| Cc1ccc(NC(C)C(=O)Nc2ccc(C#N)cc2)cc1S(=O)(=O)N1CCCCC1 (stereo not drawn) | 92% | 92% | 11% |
| CC(=O)c1c(Nc2c(C)cc(C)cc2C)oc(C)cc1=O | 95% | 83% | 7% |
| COc1cc2ccccc2cc1OCCCN1CCN(CC(c2ccc(F)cc2)N2CCN(C(C)C)CC2)CC1.Cl (stereo not drawn) | 100% | 92% | 72% |
| O=C(Nc1ccc(Br)cc1)c1cc(Br)ccc1NS(=O)(=O)c1cc(C(F)(F)F)cc(C(F)(F)F)c1 | 85% | 67% | 68% |
| CCOc1ccccc1CNc1nccc(NCc2ccccc2OC)n1 | 87% | 66% | 50% |
| CN1CCC(C(=O)Nc2cccc(-c3ccc(-c4nc5ccccc5[nH]4)cc3)c2)CC1 | 82% | 15% | 7% |
| Cc1cccc2nc(-c3cccc(-c4ccc(NC(=O)c5c[nH]cn5)cc4)c3)[nH]c12 | 100% | 48% | 8% |
| CC(Cc1ccc(OCCN2CCN(c3cccc(C(F)(F)F)c3)CC2)cc1)NCC(O)c1cccc(C(F)(F)F)c1.Cl (stereo not drawn) | 97% | 91% | 11% |
| Clc1ccc(Cl)c2[nH]c(CNCCCNc3nc4ccccc4[nH]3)cc12 | 100% | 39% | 88% |
| COc1ccc(C(=O)Nc2nonc2-c2ccc(OC)c(OC)c2)cc1Cl | 97% | 97% | 6% |
| OC1(c2ccccc2)c2cc(Cl)ccc2OC1c1nc2c(Cl)ccc(Cl)c2o1 (stereo not drawn) | 98% | 89% | 7% |
| COc1ccc(-c2nc3ccc(C)nc3nc2-c2ccc(OC)cc2)cc1 | 91% | 0% | 4% |

| SMILES | Inhibition [1] | Inhibition [2] | Inhibition [3] |
| --- | --- | --- | --- |
| CCOC(=O)NC1=NC(C)(C)N(OCc2cccc3c2ccc2ccccc23)C(NC(=O)OCC)=N1 | 98% | 3% | 3% |
| CS(=O)(=O)c1ccc(CCNCc2ccc(-c3ccc(CN(C(=O)C4CC(=O)c5ccccc54)C4CCN(Cc5ccccc5)CC4)cc3)nc2)cc1.O=C(O)C(F)(F)F (stereo not drawn) | 100% | 49% | 9% |
| Cc1ccc(Cn2ncc(N3CCCNCC3)c(Cl)c2=O)cc1NC(=O)Nc1ccc(-c2ccccc2)cc1 | 100% | 38% | 55% |
| Cc1nc(O)c2c(ccc3ccc(CNc4ccc(C(=O)N[C@@H](CCC(=O)O)C(=O)O)cc4)cc32)n1 | 89% | 95% | 32% |
| Cc1cccc(C(=O)Nc2ccnc(N3CCCN(Cc4cccc(O)c4)CC3)c2)c1.O=C(O)C(F)(F)F | 84% | 13% | 0% |
| CCCC(CNCc1ccccc1)CNc1cc(=O)c2ccccc2[nH]1 (stereo not drawn) | 86% | 21% | 2% |
| Cc1cc(N[C@@H](CC(C)C)C(=O)NCCc2ccccc2)nc(NCC2CCCCC2)n1.O=C(O)C(F)(F)F | 97% | 65% | 19% |
| CC(O)C1CCCCN1C(=O)c1ccc(-c2cccc(-c3nc4cc(F)ccc4[nH]3)c2)cc1 (stereo not drawn) | 100% | 97% | 30% |
| CC1(C)CCCN(C(=O)c2cccc(-n3nc(-c4ccc(Cl)cc4)cc3N)c2)C1 | 100% | 98% | 13% |
| Cc1ccc(Nc2ccnc(Nc3ccc(C)c(F)c3)n2)cc1O.Cl | 100% | 27% | 4% |
| CC[C@H](C)CNC(=O)c1cncc(-c2ccc(CNCCCc3ccccc3)cc2)c1.O=C(O)C(F)(F)F | 100% | 99% | 19% |
| COc1ccc2c(c1C1CCN(CCCCNC(=O)c3ccc(NC(=O)c4ccc(Cl)cc4)cc3)CC1)CCCC2 | 100% | 99% | 19% |
| CC(C)COc1ccc(Cl)cc1Cc1ccc(-c2nc3ccc(F)c(F)c3[nH]2)o1 | 94% | 85% | 26% |
| COc1ccc(Nc2nc(NN=Cc3cc(Br)c(O)cc3O)nc(Nc3ccc([N+](=O)[O-])cc3)n2)cc1 | 97% | 23% | 30% |
| COC(=O)c1ccc2nc(-c3cc(OC)c(O)c(C(=O)NC4CCN(Cc5ccccc5)CC4)c3)[nH]c2c1 | 85% | 0% | 8% |
| COc1ccc(CN2CCC(NCc3cccc(-n4ccnc4)c3)CC2)cc1.O=C(O)C(F)(F)F | 100% | 93% | 10% |
| COc1ccccc1Cc1nc2ccccc2nc1SCC(=O)Nc1cccc(C(F)(F)F)c1 | 97% | 91% | 8% |
| CN(C)c1ccc(-c2ccc(C(=O)NC3CCN(Cc4ccccc4)CC3)s2)cc1.O=C(O)C(F)(F)F | 92% | 10% | 20% |
| COc1cccc(C(C)(C)NC[C@@H](O)[C@H](Cc2ccccc2)NC(=O)c2cc(C3CCCC3)cc(N3CCCCS3(=O)=O)c2F)c1.O=CO | 99% | 99% | 16% |
| O=C(/C=C/c1ccc(Cl)c(Cl)c1)NCCCCCN1CCC(c2c[nH]c3c(-c4ccccc4)cccc23)CC1 | 99% | 40% | 74% |
| CC(C)(C)CNCC(C)(C)c1nc(-c2ccc(Cl)c(O)c2)c(-c2ccncc2)[nH]1.Cl | 100% | 98% | 42% |

| SMILES | Inhibition [1] | Inhibition [2] | Inhibition [3] |
| --- | --- | --- | --- |
| Cc1cc(C)c2cc(CNCCCNc3nc4ccccc4[nH]3)[nH]c2c1 | 100% | 0% | 32% |
| O=C(Nc1cccc(-c2cccc(-c3nc4cc(C(F)(F)F)ccc4[nH]3)c2)c1)c1ccoc1 | 99% | 61% | 32% |
| Cc1ccc(C)c(Sc2ccc(NC(=O)CN3CCN(C(=O)c4ccco4)CC3)cc2)c1 | 96% | 93% | 28% |
| CCCc1ccc(NC(=O)c2ccc(CN3CCCN(Cc4ccc(OC)cc4)CC3)cc2)cc1.O=C(O)C(F)(F)F | 81% | 0% | 47% |
| COCCCNc1sc(S(=O)(=O)c2ccccc2)nc1S(=O)(=O)c1ccc(C)cc1 | 84% | 44% | 7% |
| COc1cccc(CN2CCCN(Cc3cccc(NC(=O)c4cc5ccccc5s4)c3)CC2)c1.O=C(O)C(F)(F)F | 89% | 16% | 17% |
| COc1cccc(NC(=O)c2cc(C(=O)Nc3cccc(OC)c3)cc([N+](=O)[O-])c2)c1 | 99% | 61% | 1% |
| CN1CCC(NCc2ccc(-c3cnc(NCc4ccccc4)nc3)cc2)CC1.O=C(O)C(F)(F)F | 91% | 64% | 23% |
| CCCN(CCC)C(=S)N/N=C1/C(=O)Nc2ccccc21 | 97% | 86% | 28% |
| COc1ccc(C=NN=c2cc(C)[nH]c3ccc(C)cc23)c2ccccc12.Cl | 94% | 55% | 28% |
| O=C(Nc1ccc(-c2ccccc2)cc1)Nc1cccc(Cn2ncc(N3CCCNCC3)c(Cl)c2=O)c1 | 100% | 52% | 14% |
| CCc1ccc(NC(=O)c2ccc(CN3CCCN(Cc4cccc(O)c4)CC3)cc2)cc1.O=C(O)C(F)(F)F | 100% | 55% | 51% |
| O=C(Nc1cccc(F)c1)NC1CCN(c2ccnc3cc(Cl)ccc23)C1.O=C(O)C(F)(F)F (stereo not drawn) | 100% | 64% | 13% |
| O=C(Cc1cn(-c2ccccc2)nc1-c1ccc(Cl)cc1)Nc1nccs1 | 88% | 8% | 9% |
| COc1ccc(N2CCN(c3nc(Nc4ccc(NC(C)=O)cc4)nc(N4CCCC4)n3)CC2)cc1 | 91% | 38% | 0% |
| CC(C)(C)[C@@H](Nc1ccc(C#N)c2ccccc12)C(=O)NC1(Cc2ccc(O)c(Br)c2)CCCC1 | 84% | 16% | 2% |
| O=C(NCCCCN1CC=C(c2ccc3c(c2OCC2CC2)CCCC3)CC1)c1ccc(-c2ccc(C(F)(F)F)cc2)cc1 | 93% | 60% | 25% |
| O=C(c1ccc(-c2ccc(-c3nc4ccccc4[nH]3)s2)cc1)N1CCCCC1CN1CCC(O)C1 (stereo not drawn) | 84% | 55% | 18% |
| CN(C)CCN(C)Cc1ccc(-c2ccc(NC(=O)c3ccc(Cl)cc3)cc2)cc1.O=C(O)C(F)(F)F | 91% | 19% | 51% |
